Screens: PubChem, National Center for Advancing Translational Sciences (NCATS)
POLI inh = DNA polymerase iota (human) inhibition; Pol iota fluorescent replication assay, 10 min; Potency, µM (series often up to 115 µM), for the others: at the highest dose activity, negative = inhibition, usual class: inhibitors; hit rate 1% among 390,000; AID 588590; further: potency means the concentration at half of the fitted maximal effect
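Fluorescent replication assay read twice, at 0 min and 10 min after adding 50 nM (final) substrate. Enzyme (10 nM) and compounds were first incubated 15 min at room temperature; enzyme-free buffer wells were negative controls.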
POLB inh = inhibitors of human DNA polymerase beta; P06746; hit rate 1.3% among 340,000; Potency, µM (titrated, usually from 114 µM), for inactives: top-dose activity change, negative = inhibition, hits mostly inhibitors; Pol beta primer extension/strand displacement, fluorescence kinetic; further: potency means the concentration at half of the fitted maximal effect; on the % scale 0 is the no-effect control and ±100 the full control effect
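Enzyme-only controls used 10 nM Pol beta; buffer lacking enzyme served as negative control. Compound preincubated 15 min, then 50 nM substrate added; 0 and 10 min reads at room temperature.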
12-LOX inh = inhibitors of human 12S-lipoxygenase ALOX12. purified 12hLO, xylenol orange hydroperoxide absorbance. Potency, µM (titrated, usually from 108 µM), inactives show top-dose activity change, negative = inhibition, usual class: inhibitors. hit rate 1.1% among 580,000. AID 1671190; further: potency means the concentration at half of the fitted maximal effect; on the % scale 0 is the no-effect control and ±100 the full control effect
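Purified human 12hLO at 150 nM in 25 mM Hepes, 0.01% Triton X-100, pH 7.0, preincubated 15 min at room temperature with compound. Reaction started with 40 uM arachidonic acid, 30 min at room temperature. Hydroperoxide measured by Fe-xylenol orange, 573/405 nm absorbance ratio.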
POLH inh = DNA polymerase eta (human) inhibition; Q9Y253; hit rate 1.2% among 390,000; recombinant Pol eta, fluorescent DNA replication assay; Potency, µM (series often up to 114 µM), for the others: at the highest dose activity change, negative = inhibition, actives largely listed as inhibitors; further: potency means the concentration at half of the fitted maximal effect; on the % scale 0 is the no-effect control and ±100 the full control effect
Target sequence (Q9Y253 whole entry, looked up): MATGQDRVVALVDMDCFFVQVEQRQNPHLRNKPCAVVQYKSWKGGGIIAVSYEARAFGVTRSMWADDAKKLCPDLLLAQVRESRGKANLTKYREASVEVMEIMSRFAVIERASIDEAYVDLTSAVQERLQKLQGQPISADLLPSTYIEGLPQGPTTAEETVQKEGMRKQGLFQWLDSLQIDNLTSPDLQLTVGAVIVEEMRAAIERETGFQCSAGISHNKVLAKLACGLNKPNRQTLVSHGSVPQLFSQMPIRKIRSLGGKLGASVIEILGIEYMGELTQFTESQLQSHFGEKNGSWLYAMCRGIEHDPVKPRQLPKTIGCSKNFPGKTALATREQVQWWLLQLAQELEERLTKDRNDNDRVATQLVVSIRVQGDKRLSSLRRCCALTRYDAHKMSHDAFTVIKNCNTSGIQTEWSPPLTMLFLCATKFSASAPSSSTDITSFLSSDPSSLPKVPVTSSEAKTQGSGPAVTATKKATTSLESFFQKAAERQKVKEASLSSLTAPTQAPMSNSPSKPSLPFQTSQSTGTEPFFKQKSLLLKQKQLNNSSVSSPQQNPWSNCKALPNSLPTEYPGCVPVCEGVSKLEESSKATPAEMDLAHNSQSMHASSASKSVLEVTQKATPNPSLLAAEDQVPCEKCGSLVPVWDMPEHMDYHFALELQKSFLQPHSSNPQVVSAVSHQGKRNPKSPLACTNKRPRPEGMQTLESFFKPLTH
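Pol eta (10 nM) was preincubated with compounds for 15 min at room temperature, after which fluorescent replication substrate (50 nM final) was added to start the reaction. Fluorescence was read kinetically at 0 and 10 min.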
POLK inh = inhibitors of human DNA polymerase kappa; Q9UBT6; purified Pol kappa, fluorescent DNA synthesis assay, 10 min; Potency, µM (highest dose often 107 µM), for inactives: at the top dose activity, negative = inhibition, hits mostly inhibitors; hit rate 0.53% among 400,000; AID 588579; further: potency means the concentration at half of the fitted maximal effect; on the % scale 0 is the no-effect control and ±100 the full control effect
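10 nM Pol kappa was preincubated with compounds for 15 min at room temperature. Reaction started with 50 nM (final) substrate. Fluorescence read kinetically at 0 and 10 min.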
PI5P4Ka inh = PI5P4K alpha (human) kinase inhibition; P48426; PI5P4Kalpha enzyme, ADP-Glo luminescence, 60 min; active compounds read low; max response, %; hit rate 1.2% among 330,000; active means max response of -50% or lower; inconclusive means between -30% and -50%; inactive means -30% or higher; further: value at the top dose of about 77 µM; on the % scale 0 is the no-effect control and ±100 the full control effect
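Enzyme plus substrate dispensed, test compounds pinned in, then ATP (5 microM final) added. After 60 min at RT, ADP-Glo reagent 1 for 45 min and reagent 2 for 30 min preceded luminescence imaging.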
* = called active by the depositor; ! = not confirmed by another sample; [ ] = remark or other dose. In the library only some 2.9% were active in any assay of this set; here they are far more common. Unless noted, the call rests on the fitted dose curve; in most records, active means well fitted inhibition curve with a large enough effect; inconclusive means small, poorly fitted or top-dose-only effect, or another doubt; inactive means no such curve, though single readings can be large or run the other way.

CC(C)c1nccn1CCCNC(=O)c1ccc(N2CCCCCC2)nc1 was read as 12-LOX inh -37.5%.
Screening Cc1ccccc1C(C)NC(=O)c1ccc[n+]([O-])c1 (configuration not stated) returned 12-LOX inh 3.6%.
Screening S=c1[nH]c(-c2ccccc2)cn1/N=C/c1ccc(Br)cc1 returned POLI inh 55.7%, POLB inh -5.1%, 12-LOX inh 39.8µM*, POLH inh -10.7%, POLK inh -7.2% and PI5P4Ka inh -16.9.
COc1cccc(/C=N/NC(=O)c2cc(-c3cccn3C)n[nH]2)c1O was read as POLI inh inconclusive, POLB inh inconclusive, 12-LOX inh -24.4%, POLH inh -10.0%, POLK inh -32.2% and PI5P4Ka inh inconclusive.
Cc1ccc(NC(=O)CC2(C(=O)O)CCCC2)c(C)c1 was read as 12-LOX inh 27.3%.
For Cc1ccc(C(=O)Nc2ccc(S(=O)(=O)O)c3cc(S(=O)(=O)O)cc(S(=O)(=O)O)c23)cc1NC(=O)c1cccc(NC(=O)Nc2cccc(C(=O)Nc3cc(C(=O)Nc4ccc(S(=O)(=O)O)c5cc(S(=O)(=O)O)cc(S(=O)(=O)O)c45)ccc3C)c2)c1 the results were POLI inh 1.41µM*, POLB inh 0.891µM*, 12-LOX inh -14.0%[57.4 µM], POLH inh 0.224µM* and POLK inh 0.0316µM*!.
Screening NC(=O)c1ccsc1NC(=O)c1ccc2c(c1)CCCC2 returned POLI inh 3.3%, POLB inh -7.0%, 12-LOX inh inconclusive, POLH inh -19.4%, POLK inh 2.8% and PI5P4Ka inh 0.3.
`CCOc1cccc2c1Oc1nc(-c3cccc(OC(C)C)c3)[nH]c(=O)c1C2` gave 12-LOX inh 3.5%.
Screening Oc1ccc(CCNC(=S)Nc2ccc(F)cc2)cc1 returned 12-LOX inh 1.2%.
CC(C)(Oc1ccc(-c2ccco2)cc1)C(=O)O was read as POLB inh 39.8µM*.
COC(=O)[C@H](CC(C)C)N1Cc2cc(OC)cc(OC)c2-c2ccccc2S1(=O)=O was read as POLI inh 5.3%, 12-LOX inh 25.1µM*, POLH inh -18.6%, POLK inh -11.6% and PI5P4Ka inh -7.2.
For COc1cccc(-c2ccccc2NC(=O)C2CCN(c3nccnc3C)CC2)c1 the results were 12-LOX inh 7.9%.
For CCCC(=O)OCCNc1c(C(=O)OCC)cnc2c(Cl)c(Cl)ccc12 the results were 12-LOX inh 26.3%.
`COc1ccccc1/C=C/C=N/NC(=O)c1cc(-c2ccco2)[nH]n1` gave POLI inh inconclusive, POLB inh 25.1µM*, 12-LOX inh inconclusive, POLH inh inconclusive, POLK inh inconclusive and PI5P4Ka inh -72.5*.
For Nn1c(=S)[nH]c2sc3c(c2c1=O)CCCC3 the results were POLI inh 24.6%, 12-LOX inh 1.4%, POLH inh -11.6%, POLK inh 2.3% and PI5P4Ka inh -70.1*.
Screening COC(=O)C1=C(C)N(CC(C)C)C(=O)NC1c1ccc(Br)s1 (configuration not stated) returned 12-LOX inh 4.8%.
`COc1ccc(OC)c(NC(=O)c2ncoc2-c2ccc(C)o2)c1` gave 12-LOX inh -2.5%.
Screening CCOC(=O)C1=C(C)N(c2ccc(C)c(C)c2)C(=O)/C1=C\c1ccco1 returned POLI inh 11.6%, POLB inh 27.5%, 12-LOX inh inconclusive, POLH inh -14.3% and POLK inh -5.3%.
`FC(F)(F)c1cnc(NNC(=S)Nc2ccc(Cl)cc2)c(Cl)c1` gave POLI inh -6.5%, POLB inh inconclusive, 12-LOX inh 44.7µM*, POLH inh -23.1%, POLK inh -12.8% and PI5P4Ka inh -10.2.
Screening O=C(N/N=C/c1cccnc1)c1ccc(NC(=O)c2cccc(Cl)c2)cc1 returned POLI inh inconclusive, POLB inh 8.91µM*, 12-LOX inh 6.6%, POLH inh inconclusive, POLK inh -13.9% and PI5P4Ka inh -3.3.
For Cc1cc(S(=O)(=O)Nc2ccc(F)c(C(F)(F)F)c2)sc1C(=O)O the results were 12-LOX inh -5.7%.
Screening Cc1[nH]n(-c2ccc(Br)cc2)c(=O)c1/C=N/NC(=O)c1ccccc1 returned POLI inh 27.7%, POLB inh 1.2%, 12-LOX inh 0.0%, POLH inh -17.6%, POLK inh 4.6% and PI5P4Ka inh 1.1.
Screening CCc1ccc(NS(=O)(=O)c2ccc3[nH]cc(C(=O)N4CCc5ccccc54)c(=O)c3c2)cc1 returned POLI inh -65.2%, POLB inh 17.8µM*, 12-LOX inh inconclusive, POLH inh inconclusive, POLK inh inconclusive and PI5P4Ka inh -22.0.
Screening COCCn1cnnc1SCc1csc(-c2cc(Br)ccc2OC)n1 returned 12-LOX inh 15.8µM*.
`COc1ccc(-n2nc3c(N4CCC(C(=O)NCc5ccccc5C)CC4)nnc(C)c3c2C)cc1` gave POLI inh inconclusive, POLB inh 79.4µM*, 12-LOX inh -24.5%, POLH inh 4.4%, POLK inh -28.3% and PI5P4Ka inh 1.1.
For CCOc1ccc(NS(=O)(=O)c2ccc(NS(=O)(=O)c3ccccc3)cc2)cc1 the results were POLI inh 0.3%, POLB inh -29.8%, 12-LOX inh -22.4%, POLH inh -4.9% and POLK inh -31.9%.
Screening CCCSc1nn(CCN(C)C)c2nc3sc4c(c3c(=O)n12)CCCCC4 returned 12-LOX inh -14.3%.
COc1cc(C2Nc3ccc4ccccc4c3C3=C2C(=O)CC(C)(C)C3)ccc1OCC(=O)O (configuration not stated) was read as POLI inh 4.0%, POLB inh 13.2%, 12-LOX inh inconclusive, POLH inh -17.4%, POLK inh -9.9% and PI5P4Ka inh 0.0.
Screening COc1ccc(-c2c(C)c3ccc(OC(=O)N4CCOCC4)cc3oc2=O)cc1 returned 12-LOX inh 29.6%.
`CC(NC(=O)c1ccc2c(c1)OCO2)c1ccc2c(c1)CCC(=O)N2` (configuration not stated) gave 12-LOX inh -4.8%.
